From PubChem
NIH3T3 tox – NIH 3T3 cell cytotoxicity; Potency, µM (highest dose often 96.7 µM), inactives show at the highest dose activity change, negative = cytotoxicity, hits mostly inhibitors; 94,000 compounds, 4.3% hits; AID 1345082; NIH 3T3 viability, CellTiter-Glo ATP luminescence, 48-72 h; also: potency is read from the fitted curve at half-maximal effect; nearly all actives have a fitted effect of over 55% in size
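Viability of NIH 3T3 cells after 48 or 72 hr compound treatment at 37 °C was assessed by CellTiter-Glo, with luminescence imaged following a 10 min room-temperature step.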
IP6K1 inh – IP6K1 kinase inhibition; Q92551; IP6K1 kinase, ADP-Glo luminescence, 2 h; active compounds read low; activity change, % (series mostly up to about 58 µM); 140,000 compounds, 0.81% hits; AID 1645851; in the data active = activity change below about -25%
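ADP-Glo luminescence measures ADP made by human IP6K1 during a 2 h RT reaction with ATP/IP6 (mix at 1.3 mM/130 uM); top library doses 57.5 and 19.1 uM final.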
Luciferase inh – blocks purified firefly luciferase enzyme activity. P08659. purified P. pyralis luciferase, luminescence, biochemical. Potency, µM (series often up to 115 µM), hits mostly inhibitors. 76,000 compounds, 2.5% hits. AID 1347043; also: potency is read from the fitted curve at half-maximal effect; nearly all actives have a fitted effect of over 65% in size
Target sequence (P08659 whole entry, looked up): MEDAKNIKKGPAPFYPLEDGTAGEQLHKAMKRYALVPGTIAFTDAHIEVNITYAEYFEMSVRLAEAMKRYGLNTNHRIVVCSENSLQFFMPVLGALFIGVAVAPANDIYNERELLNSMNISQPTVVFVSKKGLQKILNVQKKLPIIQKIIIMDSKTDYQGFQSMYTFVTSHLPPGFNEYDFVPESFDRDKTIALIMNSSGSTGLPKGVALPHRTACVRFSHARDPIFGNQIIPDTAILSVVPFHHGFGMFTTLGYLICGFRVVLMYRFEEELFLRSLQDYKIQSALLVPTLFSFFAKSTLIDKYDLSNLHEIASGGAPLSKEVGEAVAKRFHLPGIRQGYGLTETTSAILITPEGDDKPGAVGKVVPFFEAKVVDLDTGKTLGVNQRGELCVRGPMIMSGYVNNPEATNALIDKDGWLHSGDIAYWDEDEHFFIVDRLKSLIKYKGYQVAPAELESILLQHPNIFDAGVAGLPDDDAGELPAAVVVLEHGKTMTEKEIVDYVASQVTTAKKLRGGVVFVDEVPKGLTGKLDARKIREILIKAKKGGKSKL
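Purified P. pyralis luciferase (10nM final) in 50mM Tris acetate pH 7.5, 10mM Mg acetate, 0.01% Tween-20, 0.05% BSA with 10uM D-luciferin and 10uM ATP. Compounds titrated qHTS. Luminescence imaged on CCD.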
SNCA expr inh – SNCA gene expression inhibition. HEK-293 SNCA-luciferase knock-in, luminescence, 24 h. Potency, µM (top dose mostly 57.2 µM), inactives show top-dose activity change, negative = inhibition, actives largely listed as inhibitors. 140,000 compounds, 0.17% hits. AID 1671194;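 also: potency is read from the fitted curve at half-maximal effect; plate controls were DMSO cells for no effect and cell-free wells for full effect; nearly all actives have a fitted effect of over 45% in size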
HEK293 tox – HEK 293 cell cytotoxicity; HEK 293 viability, ATP luminescence (CellTiter-Glo), 48-72 h; Potency, µM (doses to about 115 µM), for the others: at the top dose activity change, negative = cytotoxicity, hits mostly inhibitors; 94,000 compounds, 6.6% hits; also: potency is read from the fitted curve at half-maximal effect; nearly all actives have a fitted effect of over 60% in size
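250 HEK 293 cells/well; compound by pintool; incubated 48 or 72 hr at 37 degree Celsius; CellTiter-Glo added, 10 min RT, luminescence imaged.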
HEK293 viab – cell viability loss counter-screen. HEK-293-SNCA-luc viability, GF-AFC fluorescence, 24 h. Potency, µM (series often up to 57.1 µM), for inactives: top-dose activity change, negative = cytotoxicity, usual class: cytotoxic. 150,000 compounds, 0.12% hits. AID 1671193;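 also: potency is read from the fitted curve at half-maximal effect; 0% = DMSO-treated cells and -100% = medium-only wells without cells; nearly all actives have a fitted effect of over 30% in size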
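Cytotoxicity counterscreen: after 24 h compound treatment of genome-edited SNCA-luciferase HEK-293 cells, live-cell protease substrate GF-AFC read by fluorescence after 30 min; activity scaled between DMSO (0%) and medium-only (-100%), curves Hill-fitted.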
Numbers without * were called inactive; ! = not confirmed by another sample; [ ] = dose if it differs, or a comment. A selection: hits, their analogues and other compounds. The true share with any hit is near 7.3%. Unless noted, calls follow the shape of the dose curve; as a rule, active = well fitted curve in the direction sought with a large enough effect; inconclusive = small, poorly fitted or top-dose-only effect, or another doubt; inactive = no such curve, though single readings can be large; an effect the other way counts as inactive or inconclusive. Unless noted, % is scaled to controls: 0 for no effect and ±100 for the full control effect.

For c1ccc(-c2nnc([C@H]3CCN(C4CCOCC4)C3)o2)cc1 the results were NIH3T3 tox -7.5%[174 µM], IP6K1 inh 15.8, Luciferase inh inconclusive, SNCA expr inh 99.5%[87.6 µM], HEK293 tox -1.4%[172 µM] and HEK293 viab -5.9%[87.6 µM].
Screening COc1ccc(-c2cc(-c3cccc(C(N)=O)c3)cn3cncc23)cc1 returned NIH3T3 tox 39.8µM*, IP6K1 inh -7.1, Luciferase inh inactive, SNCA expr inh 12.2%[87.6 µM], HEK293 tox inconclusive and HEK293 viab -8.2%[87.6 µM].
`O=C(NC1CC1)c1ccccc1OCC1CCCN(CC2=Cc3ccccc3OC2)C1` (configuration not stated) gave NIH3T3 tox inconclusive, IP6K1 inh 1.7, Luciferase inh inactive, SNCA expr inh -19.6%, HEK293 tox 39.8µM* and HEK293 viab inconclusive.
Screening O=C(Oc1ccc(F)cc1)c1nc(SCc2ccccc2F)ncc1Cl returned IP6K1 inh -15.9, SNCA expr inh 16.3% and HEK293 viab 6.0%.
For CCc1nc(-c2c3n(c(=O)n(CC(=O)Nc4ccccc4CC)c2=O)CCCCC3)no1 the results were NIH3T3 tox 2.3%, IP6K1 inh 2.5, Luciferase inh inactive, SNCA expr inh inconclusive, HEK293 tox 4.5% and HEK293 viab 0.8%.
`Cc1ccc(S(=O)(=O)c2[nH]c(-c3ccccc3)nc2SCC(N)=O)cc1` gave IP6K1 inh 8.0, SNCA expr inh 16.7% and HEK293 viab -10.5%.
COc1ncc(-c2cccc(COc3ccc4c(cnn4CC[S+](C)(=O)[O-])c3)c2)cn1 was read as NIH3T3 tox -15.4%[138 µM], IP6K1 inh 9.0, Luciferase inh inconclusive, SNCA expr inh 38.1%[87.6 µM], HEK293 tox 70.8µM* and HEK293 viab -9.6%[87.6 µM].
`O=C(N1CCC(c2nc(C3CCOCC3)no2)C1)C1(c2ccccc2)CC1` (configuration not stated) gave NIH3T3 tox -10.7%, IP6K1 inh 19.6, Luciferase inh inactive, SNCA expr inh -15.4%, HEK293 tox -2.2% and HEK293 viab -5.5%.
`COc1cccc2c1OCCCN(c1cc(C3CC(O)C3)nc(N)n1)C2` (configuration not stated) gave NIH3T3 tox 12.6µM*, IP6K1 inh -8.3, Luciferase inh inactive, SNCA expr inh 2.3%, HEK293 tox inconclusive and HEK293 viab inconclusive.
Screening Cc1cn2nc(C(=O)NC3CCCCCC3)cc2c(N2CCSCC2)n1 returned NIH3T3 tox inconclusive, IP6K1 inh -6.0, Luciferase inh inactive, SNCA expr inh -25.2%, HEK293 tox 44.7µM* and HEK293 viab -1.4%.
Screening CN1C[C@@H](NC(=O)Nc2ccccc2)C[C@H]1c1nc(Cc2ccccc2)no1 returned NIH3T3 tox inconclusive, IP6K1 inh -8.6, Luciferase inh 44.7µM*, SNCA expr inh 21.3%[87.6 µM], HEK293 tox inconclusive and HEK293 viab -4.7%[87.6 µM].
For COC(=O)[C@@H]1Cc2c([nH]c3ccccc23)[C@H]2C[C@@H](NCCCn3ccnc3)C[C@@H](c3ccccc3F)N21 the results were NIH3T3 tox 7.08µM*, IP6K1 inh 10.0, Luciferase inh inactive, SNCA expr inh -13.3%, HEK293 tox inconclusive and HEK293 viab -21.4%.
For O=C(Nc1ccc2c(c1)OCCO2)N1CCC2(CC1)CC(N1CCOCC1)CCO2 (configuration not stated) the results were NIH3T3 tox -12.6%, IP6K1 inh 21.9, SNCA expr inh 137.5%, HEK293 tox 1.8% and HEK293 viab 5.1%.
`CN(C)C(=O)CCc1ccc(CC2CCN(C(=O)CCC3CCCC3)CC2)cc1` gave NIH3T3 tox inconclusive, IP6K1 inh 11.9, SNCA expr inh -16.9%, HEK293 tox 25.1µM* and HEK293 viab -26.7%.
CCNC(=O)N1CCCCCC1c1nc(C2CC2)no1 (configuration not stated) was read as NIH3T3 tox -10.8%, IP6K1 inh 6.9, Luciferase inh inactive, SNCA expr inh -29.6%, HEK293 tox inactive and HEK293 viab inconclusive.
CC1Oc2ccc(NC(=O)c3ccc4c(c3)OCO4)cc2CN(Cc2ccccc2)C1=O (configuration not stated) was read as NIH3T3 tox inconclusive, IP6K1 inh 0.4, Luciferase inh inactive, SNCA expr inh -18.7%, HEK293 tox 20µM* and HEK293 viab -26.2%.
CC(=O)c1ccc(NC(=O)N[C@H]2CO[C@H]3[C@@H]2OC[C@@H]3n2nnnc2Oc2ccc(-n3ccnc3)cc2)cc1 was read as NIH3T3 tox -16.7%, IP6K1 inh -11.6, Luciferase inh inactive, SNCA expr inh 30.0%, HEK293 tox -11.7% and HEK293 viab -8.5%.
For c1cc2cc(Nc3cnc4ccc(N5CCOCC5)nn34)ccc2[nH]1 the results were NIH3T3 tox inconclusive, IP6K1 inh -16.5, Luciferase inh inactive, SNCA expr inh -0.4%[87.6 µM], HEK293 tox -22.4%[172 µM] and HEK293 viab -1.2%[87.6 µM].
Screening Cc1cnc(C2CCN(CC3CCCCC3)C2)n1Cc1ccccc1 (configuration not stated) returned NIH3T3 tox 20µM*, IP6K1 inh 15.0, SNCA expr inh 7.6%, HEK293 tox 22.4µM* and HEK293 viab -5.5%.
COc1cc(CN2CCC(C)(NC(C)=O)CC2)cc(-c2ccccc2)c1 was read as NIH3T3 tox inconclusive, IP6K1 inh 13.0, Luciferase inh inactive, SNCA expr inh -2.8%[87.6 µM], HEK293 tox inconclusive and HEK293 viab 0.4%[87.6 µM].
Screening Cc1ccc(-c2cccc(CN3CCCC(NC(=O)C(C)(C)C)C3)c2)cc1Cl (configuration not stated) returned NIH3T3 tox -26.5%, IP6K1 inh 5.7 and HEK293 tox inconclusive.
Screening O=S(=O)(c1ccccc1F)N1CCC(CCc2nc(C3CCOCC3)no2)CC1 returned NIH3T3 tox inconclusive, IP6K1 inh 1.6, SNCA expr inh -3.3%, HEK293 tox 44.7µM* and HEK293 viab 2.2%.
For Cc1noc(C)c1-c1cc2cc(CO)oc2c(NCCN2CCOCC2)n1 the results were NIH3T3 tox inconclusive, IP6K1 inh 9.5, Luciferase inh inactive, SNCA expr inh 32.1%[87.6 µM], HEK293 tox inconclusive and HEK293 viab 3.2%[87.6 µM].
Screening O=C1NC(=NC2CCCCC2)C2(CCN(Cc3cccnc3)CC2)N1c1cccnc1 returned NIH3T3 tox 2.0%, IP6K1 inh 12.7, SNCA expr inh 25.0%, HEK293 tox inactive and HEK293 viab 3.5%.
